According to the supplement of paper PMC9262897, “Low-cost anti-mycobacterial drug discovery using engineered E. coli” (Nature Communications, 2022):
Where a name gives a salt, the structure may show the parent alone. ± gives the standard deviation of the averaged measurements.

Tested on: E. coli TESEC Alr+ wild-type control
Assay: growth (OD600 after 10 h); higher = more growth (less inhibition)
Settings: compound 0.1 mM; raw OD600 reference: median of DMSO wells 0.241, cell-free background 0.041
Protocol: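 TESEC Mtb Alr E. coli, or the Alr+ wild-type control, in 384-well plates with Prestwick library compounds at 0.1 mM and 1% DMSO, across arabinose induction levels of 1E3 to 1E7 nM. Growth is read as OD600 after 10 h at 37 °C in triplicate biological replicates.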

Row | SMILES | growth
1 | N=c1nc(N2CCCCC2)cc(N)n1O [Minoxidil] | 0.244 ± 0.0093
2 | CC(=O)NC[C@H]1CN(c2ccc(N3CCOCC3)c(F)c2)C(=O)O1 [Linezolid] | 0.047 ± 0.0002
3 | CC(O)(P(=O)(O)O)P(=O)(O)O [Etidronic acid, disodium salt] | 0.261 ± 0.021
4 | COc1ccc2cc([C@@H](C)C(=O)O)ccc2c1 [(R) -Naproxen sodium salt] | 0.263 ± 0.0059
5 | NC1CCN(c2nc3c(cc2F)c(=O)c(C(=O)O)cn3-c2ccc(F)cc2F)C1 (stereo not given) [Tosufloxacin hydrochloride] | 0.0572 ± 0.0069
6 | O=C(NCCNCC(O)COc1ccc(O)cc1)N1CCOCC1 (stereo not given) [Xamoterol hemifumarate] | 0.241 ± 0.013
7 | Cc1cc2cc3c(C)cc(=O)oc3c(C)c2o1 [Trioxsalen] | 0.253 ± 0.0068
8 | CCCCC(=O)O[C@H]1CC[C@H]2[C@@H]3CCc4cc(O)ccc4[C@H]3CC[C@]12C [Estradiol Valerate] | 0.252 ± 0.004
9 | CCCc1ncc(C[n+]2ccccc2C)c(N)n1 [Amprolium hydrochloride] | 0.245 ± 0.0098
10 | COC1=C(OC)C(=O)C(CCCCCCCCCCO)=C(C)C1=O [Idebenone] | 0.0426 ± 0.0005
11 | CC(N/C(=N\C#N)Nc1ccncc1)C(C)(C)C (stereo not given) [Pinacidil] | 0.223 ± 0.015
12 | C[C@H]1C[C@H]2[C@@H]3CCC4=CC(=O)C=C[C@]4(C)[C@@]3(F)[C@@H](O)C[C@]2(C)[C@@]1(O)C(=O)CO [Betamethasone] | 0.184 ± 0.0078
13 | Fc1ccc(C(c2ccc(F)cc2)N2CCN(C/C=C/c3ccccc3)CC2)cc1 [Flunarizine dihydrochloride] | 0.0778 ± 0.012
14 | CCC(NC(C)C)C(O)c1ccc(O)c(O)c1 (stereo not given) [Isoetharine mesylate salt] | 0.196 ± 0.0071
15 | C[C@H]1O[C@@H](O[C@H]2[C@@H](O)C[C@H](O[C@H]3[C@@H](O)C[C@H](O[C@H]4CC[C@@]5(C)[C@H](CC[C@@H]6[C@@H]5C[C@@H](O)[C@]5(C)[C@@H](C7=CC(=O)OC7)CC[C@]65O)C4)O[C@@H]3C)O[C@@H]2C)C[C@H](O)[C@@H]1O [Digoxin] | 0.232 ± 0.0079
16 | CC(C)(O/N=C(\C(=O)N[C@@H]1C(=O)N2C(C(=O)[O-])=C(C[n+]3ccccc3)CS[C@H]12)c1csc(N)n1)C(=O)O [Ceftazidime pentahydrate] | 0.0434 ± 0.00087
17 | Cc1cccc(C)c1NC(=O)C(C)N (stereo not given) [Tocainide hydrochloride] | 0.26 ± 0.0084
18 | CCCCNc1cc(C(=O)O)cc(S(N)(=O)=O)c1Oc1ccccc1 [Bumetanide] | 0.234 ± 0.0058
19 | CCCSc1ccc2[nH]c(NC(=O)OC)nc2c1 [Albendazole] | 0.246 ± 0.025
20 | O=c1[nH]cc(F)c(=O)[nH]1 [5-fluorouracil] | 0.122 ± 0.0069

Row | SMILES | growth
21 | CCN(CC)CCOC(=O)C(c1ccccc1)c1ccccc1 [Adiphenine hydrochloride] | 0.222 ± 0.0088
22 | CCCCc1cc2ccccc2c(OCCN(C)C)n1 [Dimethisoquin hydrochloride] | 0.177 ± 0.0065
23 | Nc1ccc(S(=O)(=O)Nc2nccs2)cc1 [Sulfathiazole] | 0.244 ± 0.013
24 | Nc1c2c(nc3ccccc13)CCCC2 [Tacrine hydrochloride] | 0.22 ± 0.0053
25 | O=C(O)c1cc(/N=N/c2ccc(S(=O)(=O)Nc3ccccn3)cc2)ccc1O [Sulfasalazine] | 0.274 ± 0.0048
26 | Oc1c(Cl)cc(Cl)c(Cl)c1Cc1c(O)c(Cl)cc(Cl)c1Cl [Hexachlorophene] | 0.0444 ± 0.00067
27 | CC(C)(C)NC(=O)[C@@H]1C[C@@H]2CCCC[C@@H]2CN1C[C@@H](O)[C@H](Cc1ccccc1)NC(=O)[C@H](CC(N)=O)NC(=O)c1ccc2ccccc2n1 [Saquinavir mesylate] | 0.072 ± 0.012
28 | CN1CCN(C2=Nc3cc(Cl)ccc3Nc3ccccc32)CC1 [Clozapine] | 0.156 ± 0.008
29 | COc1ccc(C2CNC(=O)C2)cc1OC1CCCC1 (stereo not given) [Rolipram] | 0.209 ± 0.0078
30 | C[C@H](Cc1cc2c(c(C(N)=O)c1)N(CCCO)CC2)NCCOc1ccccc1OCC(F)(F)F [Silodosin] | 0.1773 ± 0.001
31 | COCCCOc1ccnc(C[S+]([O-])c2nc3ccccc3[nH]2)c1C (stereo not given) [Rabeprazole Sodium salt] | 0.186 ± 0.0019
32 | O=C(O)c1cccnc1Nc1cccc(C(F)(F)F)c1 [Niflumic acid] | 0.113 ± 0.0057
33 | C[C@]12CC[C@@H]3c4ccc(O)cc4C[C@@H](CCCCCCCCC[S+]([O-])CCCC(F)(F)C(F)(F)F)[C@H]3[C@@H]1CC[C@@H]2O (stereo not given in full) [Fulvestrant] | 0.265 ± 0.015
34 | CC(C)(C)NCC(O)COc1cccc2c1CC(O)C(O)C2 (stereo not given) [Nadolol] | 0.254 ± 0.016
35 | CCc1cccc(CC)c1NC(=O)CN(CC(=O)O)CC(=O)O [Etifenin] | 0.2457 ± 0.00078
36 | CCC(=O)[C@@]1(C)[C@H](C)C[C@H]2[C@@H]3CCC4=CC(=O)C=C[C@]4(C)[C@H]3[C@@H](O)C[C@@]21C [Rimexolone] | 0.216 ± 0.0076
37 | Cc1cn([C@H]2C[C@H](N=[N+]=[N-])[C@@H](CO)O2)c(=O)[nH]c1=O [Zidovudine, AZT] | 0.0935 ± 0.0041
38 | O=C(CCCCCCC(=O)Nc1ccccc1)NO [Vorinostat] | 0.253 ± 0.0073
39 | CN/C(=N\CCSCc1nc[nH]c1C)NC#N [Cimetidine] | 0.249 ± 0.0059
40 | O=C(N[C@H](CO)[C@H](O)c1ccc([N+](=O)[O-])cc1)C(Cl)Cl [Chloramphenicol] | 0.0406 ± 0.00026
